Source: PubChem BioAssay (NCI)
This is part of a sample that, as a whole, favours compounds with a hit. Of some 83,000 tested, about 20% had one in any assay.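 Single-dose data. Exposure time 48 hours. Values below 10 considered active.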 Values without a mark were called inactive. Active and inactive are the calls of the source.

Experiments:
Assay in all cases: NCI-60 one-dose screen, 48 h (100 = growth as untreated, 0 = no growth, -100 = all killed)
Conditions in all cases: 10 µM unless noted
NCI-H23 lung = system: NCI-H23 lung
NCI-H226 lung = system: NCI-H226 lung
NCI-H322M lung = system: NCI-H322M lung
HOP-62 NSCLC = system: HOP-62 NSCLC
NCI-H460 lung = system: NCI-H460 lung
HOP-92 NSCLC = system: HOP-92 NSCLC
NCI-H522 lung = system: NCI-H522 lung
A549/ATCC NSCLC = system: A549/ATCC NSCLC
786-0 renal = system: 786-0 renal
COLO 205 colon = system: COLO 205 colon
DU-145 prostate = system: DU-145 prostate
K-562 leukemia = system: K-562 leukemia
MALME-3M melanoma = system: MALME-3M melanoma
MDA-MB-231 breast = system: MDA-MB-231 breast
RXF 393 renal = system: RXF 393 renal
SF-268 CNS = system: SF-268 CNS
SF-295 CNS = system: SF-295 CNS
SF-539 CNS = system: SF-539 CNS
UACC-257 melanoma = system: UACC-257 melanoma
M14 melanoma = system: M14 melanoma

Compound	growth (NCI-H23 lung) [%]	growth (NCI-H226 lung) [%]	growth (NCI-H322M lung)	growth (HOP-62 NSCLC)	growth (NCI-H460 lung)	growth (HOP-92 NSCLC) [%]	growth (NCI-H522 lung)	growth (A549/ATCC NSCLC)	growth (786-0 renal)	growth (COLO 205 colon) [%]	growth (DU-145 prostate)	growth (K-562 leukemia)	growth (MALME-3M melanoma) [%]	growth (MDA-MB-231 breast)	growth (RXF 393 renal) [%]	growth (SF-268 CNS)	growth (SF-295 CNS)	growth (SF-539 CNS)	growth (UACC-257 melanoma) [%]	growth (M14 melanoma)
COC(=O)/C=C1\S/C(=N\NC(=O)c2cc3ccc2/C=C\c2ccc(cc2)/C=C\3)N(Cc2ccccc2)C1=O	77.4	64.8	93.3%	77.2%	93.7%	75.5	15.9%	77%	49.6%	72.7	83.2%	18.9%	88.4	56.8%	15.6	85%	89.4%	43.3%	81	63.4%
C#CCNC(=O)[C@]1(C)CC[C@]2(C)CC[C@@H]3C(=CC[C@H]4[C@@]3(C)CC[C@H]3C(C)(C)C(=O)CC[C@]43C)[C@@H]2C1	91	98.7	90.9%	101%	97.6%	99.9	79.8%	91.6%	89.8%	101	98.8%	63.7%	114	98%	116	95.7%	107%	102%	98.7	95.8%
COc1cccc(-c2cc(C(=O)Nc3ccc(/C=C/c4ccc(OC5CCN(C)CC5)cc4)cc3)ccc2OC)c1	12.6	76.2	5.51% (active)	-27.5% (active)	-72.3% (active)	11	-46.3% (active)	-34% (active)	-95.2% (active)	29.1	-64.9% (active)	-47.9% (active)	51.3	-60.5% (active)	28.9	-30.8% (active)	-63% (active)	8.18% (active)	83.7	-21.8% (active)
O=C(Cc1ccc(/C=C/C(=O)c2ncc[nH]2)cc1)Nc1ccc(Cl)cc1	28.6	82.2	42.8%	8.21% (active)	-35.5% (active)	76	34.2%	33.2%	4.48% (active)	32.9	18.4%	8.02% (active)	89.3	22.3%	49.7	12%	8.31% (active)	-23.1% (active)	78.7	63.6%
C=C1C(=O)O[C@H]2[C@H]1CC/C(C(=O)NCCCCCNC(=O)/C1=C/CC[C@@]3(C)O[C@H]3[C@H]3OC(=O)C(=C)[C@@H]3CC1)=C\CC[C@@]1(C)O[C@@H]21	97.6	103	93.9%	98.8%	109%	105	89.3%	95.3%	101%	102	104%	114%	96.2	106%	110	96.1%	105%	105%	97.7	92.3%
O=C(Nc1ccc(Cl)cc1)c1cc(NCc2cc(O)ccc2O)ccc1O	93.2	95.2	94.9%	102%	98.7%	80.4	-59.7% (active)	80.7%	95.6%	105	100%	41.9%	80.2	69.1%	67.1	77.2%	116%	43.5%	77.3	102%
ClC1=C(Br)C(Br)(Br)C(=C(Br)Br)C1(Br)Br	104	93.6	99%	121%	94.7%	94	-25% (active)	94.6%	109%	57.3	104%	70.1%	94.1	79.2%	94.3	108%	115%	100%	87.6	81.6%
c1ccc2c(-c3nccs3)c[nH]c2c1	96.2	97	98%	99.2%	105%	89.7	92.2%	100%	88.8%	119	107%	99.2%	99.1	92.6%	95	96.7%	101%	96.4%	111	99.1%
